Results: PubChem BioAssay AID504834 (National Center for Advancing Translational Sciences (NCATS), 2011)
“And” between values parts separate entries of the source, which are not always exact repeats. Equal entries are not always repeated. The campaign covered roughly 320,000 compounds. About 22,000 (6.9%) were called active. Entries that show only a call come without a potency. Another 27% or so got no clear call; they are omitted. Calls come from the whole dose curve; as a rule, active = well fitted inhibition curve with a large enough effect; inconclusive = small, poorly fitted or top-dose-only effect, or another doubt; inactive = no such curve, though single readings can be large or run the other way. Many of the other results were omitted from the sample, so actives are more common in it than they were. Some structures have more than one record in an assay (separate samples or runs), and their calls can disagree.

Test: Primary qHTS for delayed death inhibitors of the malarial parasite plastid, 96 hour incubation
Conditions: P. falciparum luciferase reporter growth; series mostly up to 28.7 µM
Outline: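 Two-generation exposure (96 h) targets delayed-death phenotype. Reporter parasites carrying integrated firefly luciferase, in red cells at 2% hematocrit and 0.05% parasitemia final, kept at 37 C, 5% CO2; luminescence loss indicates inhibition.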
Potency is the fitted concentration of half-maximal effect.

SMILES | Potency
O=S(=O)(NC1CC1)c1ccc(Cl)cc1 | inactive
CCC1(C)Cc2c(sc3nc(SC)[nH]c(=O)c23)CO1 (stereo not drawn) | 9.28 µM (active)
CC1C(=O)Nc2ccccc2N1C(=O)c1ccc(F)cc1F (stereo not drawn) | inactive
CCOc1ccc(-n2cnc3c(=O)[nH]c(N)nc32)cc1 | inactive
COc1ccc(-c2nnc(SCC(=O)Nc3cccnc3Cl)n2C)cc1 | inactive
CC1CC(C)CN(C(=O)C2CC(=O)N(c3ccc(F)cc3)C2)C1 (stereo not drawn) | inactive
O=[N+]([O-])c1ccccc1/C=C/CN1CCCC(CO)C1 (stereo not drawn) | inactive
O=C(NCc1ccc(F)cc1)C1CCC(CNc2c(N3CCOCC3)c(=O)c2=O)CC1 (stereo not drawn) | inactive
CCn1c(SCC(=O)NCC2CCCO2)nc2ccccc21 (stereo not drawn) | inactive
COc1ccc(CCNC(=O)C2CCCN2C(=O)Nc2ccccc2)cc1OC (stereo not drawn) | inactive
O=C(Nc1ccccc1C(=O)N1CCCCCC1)c1ccccc1Cl | inactive
CN1C(=O)c2ccccc2C(C(=O)NCCCN2CCCC2)C1c1c[nH]c2ccccc12 (stereo not drawn) | 10.4 µM (active)
O=C(NC1CCN(Cc2ccccc2)CC1)c1cc(Br)c(Br)[nH]1 | 11.7 µM (active)
CCOc1ccc(C(=O)NC2CCN(C(=O)Nc3ccccc3OC)CC2)cc1 | inactive
Cc1ccc(S(=O)(=O)N(CC(O)CN2C(=O)NC(C)(C)C2=O)c2cccc([N+](=O)[O-])c2)cc1 (stereo not drawn) | inactive
CCOC(=O)N1CCN(S(=O)(=O)N2CCCC(C(=O)NCCCN3CCC(C)CC3)C2)CC1 (stereo not drawn) | inactive
COc1ccc(C2CC(c3cccs3)=NN2C(=O)CCC(=O)O)cc1OC (stereo not drawn) | 2.62 µM (active)
O=C(NCc1ccccc1)[C@@H]1CSC2c3ccccc3C(=O)N21 (stereo partly drawn) | inactive
CC(=O)N(CC(O)CO)c1c(I)c(C(=O)NCC(O)CO)c(I)c(C(=O)NCC(O)CO)c1I (stereo not drawn) | inactive and 13.5 µM (active)
O=C(CN(C(=O)c1csnn1)c1cccc(Cl)c1)NC1CCCC1 | inactive
CC(=O)N1CCN(C(=O)c2cc(-c3ccc(C)o3)nc3ccccc23)CC1 | inactive
O=C(Nc1cccc(-c2nc3ccccc3[nH]2)c1)c1ccc(C(=O)Nc2cccc(-c3nc4ccccc4[nH]3)c2)cc1 | 0.37 µM (active)
COc1ccc(C2N=C(N)N=C(N)N2c2ccccc2)cc1OC (stereo not drawn) | 2.62 µM (active)
Cc1cc(C(=O)CSc2nc(N)cc(=O)[nH]2)c(C)n1Cc1ccco1 | inactive
Cn1c(=O)[nH]c(=O)c2c1[nH]c(=S)n2Cc1ccccc1 | inactive
CCOC(=O)Cc1csc(NC(=O)CSc2ccc(Br)cc2)n1 | 2.62 µM (active)

SMILES | Potency
NC1=NC(=O)S/C1=C\c1ccc(O)cc1 | inactive
COc1ccc(CCNC(=O)CCc2cn(C)c3ccccc23)c(OC)c1 | inactive
CC(=O)Nc1nc2ccccc2n1Cc1ccc(C)cc1 | inactive
CCOC(=O)C1=C(C)NC(=S)NC1c1cccs1 (stereo not drawn) | inactive
CCc1c(C)nc2cc(-c3cccs3)[nH]n2c1=O | 2.08 µM (active)
CCCCN1Cc2c(nc3cc(-c4ccccc4)[nH]n3c2=O)C1=O | inactive
COc1cccc(-c2nn(-c3ccccc3)cc2/C=C(\C#N)C(=O)NCCCn2ccnc2)c1 | 1.65 µM (active)
Cc1cs/c(=N\N=C\c2ccc(O)cc2)n1Cc1ccco1 | inactive
CCCCOC(=O)c1[nH]c(C)c(C(=O)OC)c1C | inactive
CCOc1ncccc1C(=O)Nc1ccc(S(=O)(=O)Nc2nc(C)cc(C)n2)cc1 | inactive
COc1nc(N(C)C)nc(N2CC(=O)N(CCNS(=O)(=O)c3ccc(C)cc3)C2=N)n1 | 2.33 µM (active)
CC(C)CCNC(=O)c1ccc2c(Cl)c3c(nc2c1)CCC3 | inactive
COC(=O)[C@@H](Cc1ccccc1)NC(=O)NCCc1ccccc1 | inactive
CCc1nc2nc(C)c(NS(=O)(=O)c3ccc4c(c3)CCCC4)c(=O)n2[nH]1 | inactive
Cn1c(=O)[nH]c(=O)c2c1nc(N(CCO)Cc1ccccc1)n2Cc1ccccc1Cl | inactive
O=C(NCCC1=CCCCC1)c1ccc(-n2cncn2)cc1 | inactive
CCCc1cc(=O)[nH]c(SCC(=O)Nc2sc3c(c2C#N)CCCC3)n1 | inactive
CCOC(=O)Nc1ccc(NC(=O)OCC)cc1 | inactive
CC(=O)c1ccc(NC(=O)Cn2c(=O)oc3ccccc32)cc1 | inactive
CCC(CC)C(=O)Nc1c2c(nn1-c1ccc(C)cc1)CS(=O)(=O)C2 | inactive
COc1cc(C(=O)OC2CCOC2=O)c([N+](=O)[O-])cc1OC (stereo not drawn) | inactive
CNC(=O)C1CC(=O)N(Cc2ccc3c(c2)OCO3)C(=Nc2ccc(F)cc2)S1 (stereo not drawn) | 6.57 µM (active)
O=C(/C=C/c1ccco1)NC(=S)N1CCCCC1 | inactive
COc1ccc(-n2c(O)c(C=NCC(c3ccco3)N3CCCC3)c3ccccc3c2=O)cc1OC (stereo not drawn) | 10.4 µM (active)
COc1ccc(-c2nnc(SCC(=O)c3cccs3)o2)c(OC)c1 | inactive
COc1cccc(N2C(=O)CC(N3CCc4ccccc4C3)C2=O)c1 (stereo not drawn) | inactive

SMILES | Potency
O=C(Nc1ccccc1N1CCOCC1)c1csc2c1CCCC2 | 10.4 µM (active)
CN(C)CCn1c2c(c(SCC(=O)NCc3ccccc3)nc1=O)CCC2 | inactive
Cc1c(CC(=O)NCCCCCC(=O)O)c(=O)oc2cc3occ(-c4ccccc4)c3cc12 | inactive
COc1ccc(C)cc1N(C(=O)Cn1nnc(-c2ccc(C)o2)n1)C(C(=O)NC1CCCC1)c1ccncc1 (stereo not drawn) | 8.28 µM (active)
CC(OC(=O)CNC(=O)c1cccc(F)c1)C(=O)NC1CCCCC1C (stereo not drawn) | inactive
Cc1ccc(CNC(=O)c2cccc3c2C(=O)c2ccc(N4CCC(C)CC4)cc2S3(=O)=O)cc1 | inactive
COc1cc(Cl)ccc1OCc1cc(C(=O)N2CC[C@@H]3CCCC[C@H]3C2)no1 | inactive
COc1ccc(C2CC(c3cccs3)=NN2C(=O)COC(=O)c2cc3ccccc3cc2O)cc1OC (stereo not drawn) | inactive
Oc1ccc(/C=N/Nc2nc(-c3ccccc3F)nc3ccccc23)c(O)c1 | 11.7 µM (active)
c1ccc(-c2oc3ncnc(N4CCOCC4)c3c2-c2ccccc2)cc1 | inactive
CCOc1ccc(NC(=O)COc2ccc(C(=O)N3CCC(C(N)=O)CC3)cc2OC)cc1 | inactive
COc1ccccc1OC(C)C(=O)Nc1ccc(S(=O)(=O)Nc2nccs2)cc1 (stereo not drawn) | inactive
CCCCc1ccc(NC(=O)CN2C(=O)NC(Cc3ccccc3)C2=O)cc1 (stereo not drawn) | inactive
Cc1ccccc1C(=O)Nc1ccccc1NC(=O)c1ccccc1C | inactive
CCOc1ccccc1NC(=O)C1CCC(CNc2c(N3CCOCC3)c(=O)c2=O)CC1 (stereo not drawn) | inactive
CCCN1C2CCCC1CC(NC(=O)c1cccc(OC)c1)C2 (stereo not drawn) | inactive
Cc1nc(N)[nH]c(=O)c1Oc1cccc(C(F)(F)F)c1 | inactive
CN(Cc1ccccc1)CC(O)COc1ccc(CNCc2cc3ccccc3s2)cc1 (stereo not drawn) | 4.15 µM (active)
COc1ccccc1N(CC(=O)NC1CCCC1)C(=O)C1(C)CC(=O)N=C2C=CC(C)=CN21 (stereo not drawn) | inactive
O=S(=O)(Nc1ccccc1)c1ccc(NS(=O)(=O)c2cccs2)cc1 | inactive
CCN1C(=NCCc2cccnc2)N[C@@H](c2ccccc2)C(C(=O)OC)=C1C | inactive
CCOc1ccc(-c2nc(N)ncc2-c2ccccc2OC)c(O)c1 | inactive
C=CCn1c(SCC(=O)NC)nnc1C12CC3CC(CC(C3)C1)C2 | 11.7 µM (active)
CCOc1ccc(C)cc1S(=O)(=O)NC1CCCCCC1 | inactive
CC(C)c1c(O)nc(SCCOc2ccc(Cl)cc2)[nH]c1=O | inactive
CN(c1ccccc1)S(=O)(=O)c1cccc(C(=O)NNC(=O)c2ccncc2)c1 | inactive

SMILES | Potency
O=C(CCc1ccccc1Cl)Nc1ccc(S(=O)(=O)Nc2nccs2)cc1 | inactive
O=S(=O)(Cc1nnnn1-c1ccccc1)c1ccccc1 | inactive
COc1ccc(CCNS(=O)(=O)c2cccc3cccnc23)cc1OC | inactive
CCCCC1(C(=O)OCC)NC(c2ccc(O)cc2)C2C(=O)N(c3ccccc3)C(=O)C21 (stereo not drawn) | inactive
O=C(NC1C2CC3CC(C2)CC1C3)c1ccc(N2CCNCC2)c([N+](=O)[O-])c1 (stereo not drawn) | inactive
COc1cccc(-c2nc(CS(=O)(=O)CC(=O)NCCc3ccc(OC)c(OC)c3)c(C)o2)c1 | inactive
CCOC(=O)C1CCN(Cc2nnc(-c3cccc(Br)c3)o2)CC1 | inactive
COc1ccc(C(=O)N2CCN(c3ccc(C(C)=O)cc3F)CC2)cc1S(=O)(=O)NC1CC1 | inactive
Cc1ccc(NC(=O)CN(C)C(=O)Cn2nnc(-c3ccccc3)n2)cc1 | inactive
CC(CC(=O)Nc1ccc(F)cc1F)S(=O)(=O)c1ccc2c(c1)NC(=O)CO2 (stereo not drawn) | 6.57 µM (active)
COc1ccc(-c2nn(-c3ccccc3)cc2C(=O)Nc2nccs2)cc1OC | inactive
Cc1nn2c(=O)cc(COC(=O)c3ccc(NC(=O)C(C)(C)C)cc3)nc2s1 | inactive
Cc1ccccc1OCC(=O)Nc1nnc(S(=O)(=O)N2CCCC2)s1 | inactive
O=C(OCC1OC(Oc2ccc(O)cc2)C(O)C(O)C1O)c1ccccc1 (stereo not drawn) | inactive
Cc1ccc(C2=NN(C(=O)CSc3nc(N)cc(N)n3)C(c3ccco3)C2)cc1 (stereo not drawn) | inactive
CCn1c(=N)n(CC(=O)c2cccc(OC)c2)c2ccccc21 | inactive
Nc1c(Cl)cc(S(N)(=O)=O)cc1S(N)(=O)=O | inactive
COc1ccccc1OCCCC(=O)Nc1ccc2c(c1)OCCO2 | inactive
Cc1ccc(CNC(=O)CCS(=O)(=O)c2ccc3c(c2)CC(C)N3C(=O)C2CC2)o1 (stereo not drawn) | 11.7 µM (active)
O=S(=O)(c1ccc(F)cc1)N1CCN(C(=S)NCc2ccco2)CC1 | 0.657 µM (active)
Cc1ccc(S(=O)(=O)N(Cc2ccccc2)c2ccccn2)cc1[N+](=O)[O-] | inactive
CCOC(=O)c1sc(=NC(=O)c2ccc(Br)cc2)n(C)c1C | inactive
O=C(CN1CCCCCC1)Nc1ccc(Cl)cc1F | inactive
CN1CCN(NC(=O)Nc2ccc(Br)cc2)CC1 | inactive
CCOC(=O)c1c(NC(=O)Cn2nc(C(F)(F)F)cc2C)sc2c1CCC2 | inactive
